SARS PLP yeast: blocks SARS-CoV papain-like protease in a yeast assay | S. cerevisiae expressing SARS-CoV PLpro, growth rescue | Potency, µM (top dose mostly 32.9 µM), hits mostly activators | 0.19% of 330,000 active; calls by dose curve; further: nearly all actives have a fitted effect of over 55% in size
Pf growth 96h: inhibits malaria parasite growth, 96 h; P. falciparum luciferase reporter growth, 96 h; 6.9% of 320,000 active; AID 504834; Potency, µM (series often up to 28.7 µM), usual class: inhibitors
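96 h incubation, 37 C, 5% CO2, of luciferase-reporter P. falciparum-infected RBCs (2% hematocrit, 0.05% parasitemia final) with test compounds; endpoint luminescence.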
AMA1 RON2 block: AMA1-RON2 (P. falciparum) interaction inhibition; AlphaScreen AMA1-biotinylated RON2 peptide binding; Potency, µM (titrated, usually from 58.2 µM), hits mostly inhibitors; 0.2% of 360,000 active; further: nearly all actives have a fitted effect of over 45% in size
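AMA1 (3D7) with his tag at 25 nM final met compounds first, then biotinylated RON2 peptide at 25 nM; detection used donor plus acceptor beads, 10 µg/mL apiece, read by AlphaScreen after 30 min at room temperature.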
HCV inhibitor: blocks hepatitis C virus; Potency, µM (top dose mostly 41.8 µM), usual class: inhibitors; Huh7.5.1 HCVcc-Cre infection, luciferase reporter, 44 h; 3.4% of 340,000 active
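1,000 cells/well; 4 h culture; + compound; + HCVcc-Cre (~0.5 moi); 44 h; luciferase substrate, RT 15 min; read 15 sec.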
NS1 function inh: blocks influenza NS1 protein function. Potency, µM (series often up to 46.1 µM). 0.4% of 270,000 active. AID 2326; calls by dose curve; further: actives are rising curves; nearly all actives have a fitted effect of over 50% in size
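Compounds were scored for reversing the slow growth caused by influenza A NS1 in S. cerevisiae, measured by optical density at 600 nm. Assay medium contained 2% galactose at pH 6.0; NS1-free yeast of the same strain were the positive control.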
Pf growth 48h: inhibits P. falciparum growth in the first generation, 48 h; P. falciparum luciferase growth in erythrocytes, 48 h; Potency, µM (titrated, usually from 28.7 µM), most hits filed as inhibitors; 5.9% of 310,000 active; AID 504832
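Parasite viability was followed by luminescence of a genomically integrated firefly luciferase. Cultures held 0.1% parasitemia at 2% hematocrit (final), incubated under 5% CO2 at 37 C.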
A number is an active result; – = inactive; ? = inconclusive; · = no result given; [ ] = dose if it differs, or a comment. The list is not random: actives were taken first. Their share in the collection is about 12%. Unless noted, the call rests on the fitted dose curve; in most records, active means well fitted curve in the direction sought with a large enough effect; inconclusive means small, poorly fitted or top-dose-only effect, or another doubt; inactive means no such curve, though single readings can be large; an effect the other way counts as inactive or inconclusive.

SMILES	SARS PLP yeast	Pf growth 96h	AMA1 RON2 block	HCV inhibitor	NS1 function inh	Pf growth 48h
COc1ccccc1N(C)S(=O)(=O)c1ccc(Cl)c(C(=O)NCc2cccnc2)c1	–	–	–	–	·	?
CCc1c(C)sc(NC(=O)CN2CCN(C(=O)c3ccco3)CC2)c1C(=O)OC	–	–	–	11µM	–	?
O=C(NC(=S)Nc1ccccc1N1CCCC1)c1ccc(F)cc1	–	–	–	?	–	?
COc1ccc(C2=NN(CN3C(=O)C(=O)c4ccccc43)C(c3ccc(C)cc3)C2)cc1 (centres undefined)	–	?	–	–	–	·
CC(=O)c1sc(C(=O)O)c(-c2ccco2)c1-c1ccco1	–	–	–	–	–	–
O=C(O)/C=C/C(O)c1ccc(Cl)cc1 (centres undefined)	·	–	–	–	–	?
CCCNC(=O)c1ccc(N2CCC3(CC2)CC(c2ccccc2)=NO3)c(NC(=O)c2cccc(C)c2)c1	–	1.9µM	–	–	?	8.3µM
COc1cccc2cc(C(=O)c3ccc([N+](=O)[O-])cc3)oc12	–	15µM	–	–	?	–
CCOc1ccc(/C=N/NC(=S)NC2CC3CC2C2C=CCC32)cc1 (centres undefined)	–	0.657µM	–	–	–	4.15µM
CC(C)(C)c1ccc(C(=O)O[C@H]2[C@H](Cc3ccccc3)NS(=O)(=O)[C@H]3C[C@@H]4C=C[C@]23O4)cc1	–	12µM	–	?	·	13µM
Cc1nc2ccccc2c2c(N)c3ccccc3n12	–	8.3µM	–	–	·	?
CCCCCC(=O)Nc1ccc(S(=O)(=O)Nc2nccnc2OC)cc1	–	2.33µM	–	–	–	–
CC(=O)c1ccc(S(=O)(=O)NCc2ccc(C(=O)NCC(c3ccccc3)N(C)C)cc2)cc1 (centres undefined)	–	?	–	?	–	13µM
O=C1c2ccccc2C(Nc2ccc3c(c2)OCO3)N1Cc1ccc2c(c1)OCO2 (centres undefined)	–	3.29µM	–	?	–	9.28µM
CCCc1cc(C(=O)N2CCCC(C(=O)c3cc(C)c(OC)c(C)c3)C2)n(C)n1 (centres undefined)	–	–	–	?	–	?
O=C(c1ccc(F)cc1)C(CCCCCC(CN1CCOCC1)C(=O)c1ccc(F)cc1)CN1CCOCC1 (centres undefined)	–	9.3µM	–	?	–	?
CN(C)CCCNc1nc2cc(-c3ccc4c(ccn4C)c3)sc2c(=O)n1C	·	·	–	·	·	·
O=C(NCc1ccco1)C1CCN(c2ccc(S(=O)(=O)N3CCOCC3)cc2[N+](=O)[O-])CC1	–	?	–	–	–	?
O=C(NCC1(c2ccccc2)CCCC1)C(=O)NCC1(c2ccccc2)CCCC1	–	–	–	–	–	–
CCOc1cc2[nH]c(=O)n(CCCCC(=O)NC3CCCCCC3)c(=O)c2cc1OCC	–	·	–	–	–	?
COC(=O)CCC(=O)NNC(=O)C1CC1(c1ccccc1)c1ccccc1 (centres undefined)	–	10µM	–	–	–	–
C/C=C(/C)C(=O)OC1c2c(ccc3ccc(=O)oc23)OC(C)(C)C1OC(C)=O (centres undefined)	–	?	–	?	–	8.3µM
Cc1ccc(S(=O)(=O)N2CCCC2CNC(=O)c2ccc(F)c(F)c2)cc1 (centres undefined)	–	?	–	?	·	10µM
COc1ccc(NC(=O)Cc2coc3cc(C)c(C(C)C)cc23)cc1S(=O)(=O)N1CCOCC1	–	?	–	7.1µM	–	?
CCOC(=O)C1=C(N)OC2=C(C(=O)CCC2)C12C(=O)N(CC(N)=O)c1ccccc12 (centres undefined)	–	6.6µM	–	–	–	–
SMILES	SARS PLP yeast	Pf growth 96h	AMA1 RON2 block	HCV inhibitor	NS1 function inh	Pf growth 48h
Cc1ccc(C2CN(C)C3(C(=O)Nc4ccccc43)C23COc2ccccc2C3=O)cc1 (centres undefined)	–	?	–	–	–	15µM
COc1ccc(-n2c(=S)[nH]c3cc(C(=O)N4CCN(c5ccccc5)CC4)ccc3c2=O)c(OC)c1	–	?	–	–	–	–
CCOc1ccc(NS(=O)(=O)c2ccc(C(=O)NCC3(N(C)C)CCCCC3)cc2)cc1	–	9.3µM	–	?	·	8.3µM
C#CCNC(=O)C1=C[C@H](c2ccc(C(F)(F)F)cc2)C[C@H](OCCCCO)O1	–	?	–	?	–	?
CCCCN(C(=O)Cc1cccc(F)c1)c1c(N)n(CCC)c(=O)[nH]c1=O	–	–	–	–	·	–
CC(Sc1nncn1C)C(=O)Nc1ccc2ccccc2c1 (centres undefined)	–	–	–	–	·	–
CCS(=O)(=O)N1CCC(C(=O)Oc2ccccc2OC)CC1	–	13µM	–	–	–	–
Nc1cc(=O)[nH]c(SCC(=O)NNC(=O)Cc2ccccc2)n1	–	–	–	–	·	–
CC(C)(C)c1cc(C(=O)N/N=C/c2ccc(O)cc2)n(-c2ccccc2)n1	–	–	–	–	–	9.3µM
Cc1cc(NC(=O)CSc2nnc(COc3ccccc3)o2)no1	–	–	11µM	–	–	–
C=CCOc1c(Br)cc(CNc2ccc(NC(=O)C(C)C)cc2)cc1OCC	–	13µM	–	?	–	–
CCCCCc1c(C)nc(N2CCc3ccccc32)[nH]c1=O	–	–	–	–	–	9.3µM
CCCCn1c(N)c(N(CCOC)C(=O)C2CCN(S(=O)(=O)c3ccc(C)cc3)CC2)c(=O)[nH]c1=O	–	–	–	?	·	–
O=C(/C=C/c1ccccc1)N1CCOCC1	–	3.29µM	–	–	–	–
Cc1ccc(C2CC(=O)Oc3cc(O)ccc32)cc1 (centres undefined)	–	–	–	–[8.37 µM]	–	–
Cc1cccc(C)c1NCc1n[nH]c(=S)n1-c1ccccc1	–	–	–	–	–	–
COc1ccc(S(=O)(=O)Nc2cc(C)nn2-c2ccccc2)cc1	–	–	–	–	–	·
C#CCOCCOCCOCCNc1nc(N2CCN(C(=O)[C@H](CCC(=O)O)n3cc(C(N)CC(C)C)nn3)CC2)nc(N2CCN(C(=O)[C@H](Cc3cc4ccccc4[nH]3)n3cc(C(N)CC(C)C)nn3)CC2)n1 (some centres undefined)	–	–	–	–	–	–
Cc1c(C(=O)N(C)CC(=O)Nc2cccc(F)c2)oc2c(Cl)cccc12	–	1.5µM	–	?	·	2.6µM
COc1cccc(CN2C(=O)C3(C(C#N)=C(N)OC4=C3C(=O)CCC4)c3ccccc32)c1 (centres undefined)	–	–	–	–	–	4.1µM
CCOC(=O)c1sc(Nc2nc3c(OC)cccc3s2)cc1C	–	–	–[11.6 µM]	10µM	–	–
COc1cccc(COC(=O)c2ccc3c(=O)n4c(nc3c2)CCC4)c1OC	–	?	–	–	·	13µM
CCN1C(=O)[C@H]2[C@H]3CN=C(SC)N3[C@@](C)(C(=O)OC)[C@H]2C1=O	·	·	–	–	·	·
O=C(CCCn1c(SCc2cc(=O)n3cc(Cl)ccc3n2)nc2ccccc2c1=O)NCC1CCCO1 (centres undefined)	–	10µM	–	–	–	6.6µM
CCCCCCCNC(=O)C1(CC2CC(c3ccccc3)=NO2)CCNCC1 (centres undefined)	–	?	–	10µM	·	12µM
CSc1ccc(CN2C(=O)NC3(CCCCC3)C2=O)cc1	–	–	–	?	–	–
CCN(CC)CCNC(=S)Nc1ccc(F)cc1	–	–	–	–	–	–
CCCNc1nc(Nc2ccc(C)cc2)nc(N2CCCC2)n1	–	2.08µM	–	10µM	–	·

Source: PubChem BioAssay
